{
  "source": "PubChem BioAssay AID2013",
  "about": "(Sanford-Burnham Center for Chemical Genomics, 2009)",
  "note": "Where “and” joins values, the source holds several entries; their conditions need not be identical. Equal entries are not always repeated. About 370 (0.13%) of roughly 290,000 compounds were called active. The full list was thinned out, with actives kept by preference. Potency and affinity values are given separately. A number with no mark means an inactive call.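 Rule for the calls: active = spots per cell inhibited over 60%, with over 100 cells counted and total cytoplasm intensity under 500,000; inconclusive = wells with under 100 cells, flagged as likely toxic; inactive = the rest.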",
  "data": [
    {"target": "G-protein coupled receptor 55 (Homo sapiens) (UniProt Q9Y2T6)", "sequence (Q9Y2T6 whole entry, looked up)": "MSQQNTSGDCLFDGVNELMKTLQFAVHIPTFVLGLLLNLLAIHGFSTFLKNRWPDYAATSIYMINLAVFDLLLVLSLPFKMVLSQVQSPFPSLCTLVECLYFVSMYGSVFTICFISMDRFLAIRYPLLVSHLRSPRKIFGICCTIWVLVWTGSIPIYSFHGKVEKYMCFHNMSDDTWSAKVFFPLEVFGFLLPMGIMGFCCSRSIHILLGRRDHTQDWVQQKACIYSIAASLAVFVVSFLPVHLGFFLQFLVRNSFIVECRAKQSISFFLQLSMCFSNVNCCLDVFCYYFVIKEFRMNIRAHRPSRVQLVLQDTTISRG", "experiment": "GPR55 antagonists blocking LPI-driven arrestin recruitment, primary screen, imaging, U2OS, beta-arrestin-GFP, LPI agonist (AID 2013);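 note: U2OS cells stably carrying GPR55 and arrestin-GFP stimulated by 5 µM LPI near EC80; imaged beta-arrestin-GFP aggregate spots per cell after agonist stimulation; plate controls were LPI-stimulated DMSO wells for no effect and DMSO wells without LPI for full effect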", "settings": "U2OS GPR55 beta-arrestin-GFP translocation imaging, LPI antagonism; at 10 µM; active compounds read high", "values": [
      {"smiles": "CC(O)CNc1cnccn1", "note": "(configuration not stated)", "inhibition": "14.2%"},
      {"smiles": "COc1ccc(C(=O)NC(=S)Nc2ccccc2N2CCOCC2)cc1Br", "inhibition": "0.4%"},
      {"smiles": "C[C@@H]1C[C@@H]2OC(=O)[C@]3(C)[C@H]2[C@@H](OC3(C)O)[C@]2(C)C(=O)C=C[C@H]12", "note": "(some centres not stated)", "inhibition": "6.3%"},
      {"smiles": "O=C(CN1C(=O)S/C(=C\\c2ccc(Cl)cc2)C1=O)NCCCn1ccnc1", "inhibition": "-24.8%"},
      {"smiles": "O=C(CN(c1ccc(Cl)cc1)S(=O)(=O)c1ccc(Cl)c([N+](=O)[O-])c1)NCCc1ccccc1", "inhibition": "5.1%"},
      {"smiles": "CCCCCn1c(N)c(-c2nc3ccccc3o2)c2c([N+](=O)[O-])nn(CC)c(=O)c21", "inhibition": "13.1%"},
      {"smiles": "Cc1ccc(-n2nc(C)c(=O)c(-c3ccccc3)c2NC(=O)C(C)C)cc1", "inhibition": "11.6%"},
      {"smiles": "O=C1CC(NC(=O)c2ccc(Cl)cc2)C(=O)N1", "note": "(configuration not stated)", "inhibition": "8%"},
      {"smiles": "CNC(=S)N(CCc1c(C)[nH]c2ccc(Cl)cc12)Cc1cccs1", "inhibition": "79.7% (active)"},
      {"smiles": "NC(=O)CSc1n[nH]c(-c2ccco2)n1", "inhibition": "8.2%"},
      {"smiles": "O=C1/C(=C/c2ccccc2)SC(=S)N1C1CCS(=O)(=O)C1", "note": "(configuration not stated)", "inhibition": "9.4%"},
      {"smiles": "COCCN=C1N[C@@H](c2cccc(C(F)(F)F)c2)C(C(=O)OC)=C(C)N1Cc1ccccc1", "inhibition": "31.8%"},
      {"smiles": "CC(C)N(C=O)C1(C(=O)NC2CCCCC2)CCCCC1", "inhibition": "5.3%"},
      {"smiles": "Cn1cc([C@@H]2C[C@H]3CN(C4CCCC4)C(=O)[C@]34CCCN24)c(-c2ccccc2)n1", "inhibition": "-0.1%"},
      {"smiles": "CCCNC(=O)c1nnsc1S(=O)(=O)c1ccc(Cl)cc1", "inhibition": "31.8%"},
      {"smiles": "Cc1ccc(S(=O)(=O)N2CCN(c3nc(C(C)C)c4c(c3C#N)CC(C)(C)OC4)CC2)cc1", "inhibition": "2.3%"},
      {"smiles": "Cc1csc(NC(=O)c2cccc(S(=O)(=O)N3CCN(C)CC3)c2)n1", "inhibition": "5%"},
      {"smiles": "O=C(Nc1ccc(F)cc1)NC1(C(=O)NCc2ccco2)CCCCC1", "inhibition": "5.6%"},
      {"smiles": "COc1ccc(Br)cc1/C=N/Nc1cccc(C(=O)O)c1", "inhibition": "1%"},
      {"smiles": "C=CCN1C(=O)N/C(=C/c2ccc(C)o2)C1=O", "inhibition": "6.7%"},
      {"smiles": "CCc1nnc(NS(=O)(=O)c2ccc(NC(=S)NC(=O)/C=C/c3ccc(OC)cc3)cc2)s1", "inhibition": "10.6%"},
      {"smiles": "Cc1ccc(S(=O)(=O)N(CCCO)CC(O)CON=C2c3ccccc3-c3ccccc32)cc1", "note": "(configuration not stated)", "inhibition": "4%"},
      {"smiles": "COc1cc(NC(=O)C2CCN(S(=O)(=O)c3cccnc3)CC2)cc(OC)c1OC", "inhibition": "8.8%"},
      {"smiles": "O=C(NC1CCCCC1)Sc1ccc(Cl)cc1", "inhibition": "-6%"},
      {"smiles": "Cc1ccc(C(=O)NC(=S)Nc2ccccc2N2CCOCC2)cc1C", "inhibition": "0.3%"},
      {"smiles": "CC(=O)Nc1ccc(NC(=O)C(Sc2ccccc2)c2ccccc2)cc1", "note": "(configuration not stated)", "inhibition": "-1.5%"},
      {"smiles": "CCOCCOC(=O)C1=C(C)NC(=O)NC1c1cc2c(cc1Br)OCO2", "note": "(configuration not stated)", "inhibition": "5.8%"},
      {"smiles": "COc1ccc(-c2sc(Nc3ccccc3)n[n+]2C)c(C)c1C", "inhibition": "-7%"},
      {"smiles": "CC(NCC(O)COCc1ccc(Cl)cc1)c1ccccc1", "note": "(configuration not stated)", "inhibition": "0.4%"},
      {"smiles": "CN1C2CCC1/C(=C\\c1ccccc1)C(=O)/C2=C\\c1ccccc1", "inhibition": "15.1%"},
      {"smiles": "O=C(N/C=C/c1ccc(Cl)cc1)NCc1ccc(Cl)cc1", "inhibition": "9%"},
      {"smiles": "CCOC(=O)c1c(C)oc2ccc(O)cc12", "inhibition": "3.1%"},
      {"smiles": "Cc1cc(C)c(C)c(Oc2ncnc(N)c2[N+](=O)[O-])c1", "inhibition": "0.6%"},
      {"smiles": "COCCN1C=C(C(=O)OC)C(c2cc3c(cc2Br)OCO3)C(C(=O)OC)=C1", "inhibition": "1%"},
      {"smiles": "N#Cc1ccccc1NC(=O)CN1CCOCC1", "inhibition": "9.8%"},
      {"smiles": "CC(=O)C1=C(C)NC(SCC(=O)c2ccccc2)=C(C#N)C1c1ccco1", "note": "(configuration not stated)", "inhibition": "16.3%"},
      {"smiles": "COc1ccc(-n2c(C)cc(C=O)c2C)cc1Cl", "inhibition": "15.8%"},
      {"smiles": "C#CCn1c(CCNC(=O)c2ccco2)nc2ccccc21", "inhibition": "-12.6%"},
      {"smiles": "N=c1n(CC(=O)c2cccc([N+](=O)[O-])c2)c2ccccc2n1Cc1ccccc1", "inhibition": "28.3%"},
      {"smiles": "N#Cc1cccc(NC(=O)COC(=O)c2ccc3c(=O)n4c(nc3c2)CCC4)c1", "inhibition": "3%"},
      {"smiles": "CC(C)Nc1nc(Cl)nc(NCCOc2ccccc2)n1", "inhibition": "1.4%"},
      {"smiles": "O=S(=O)(Nc1ccc(Cc2ccncc2)cc1)c1ccc(Cl)cc1", "inhibition": "-2.3%"},
      {"smiles": "CCOc1ccc(OCc2ccc(C(=O)N3CCCCC3)o2)cc1", "inhibition": "18.5%"},
      {"smiles": "O=C(c1ccccc1[N+](=O)[O-])N1CCN(Cc2ccc3c(c2)OCO3)CC1", "inhibition": "0.2%"},
      {"smiles": "O=C(c1ccc(O)cc1)c1ccc(C(=O)c2ccc(O)cc2)cc1", "inhibition": "9.7% and -6%"},
      {"smiles": "COc1cccc(NC(=O)c2cccc(C(=O)Nc3cccc(OC)c3)c2)c1", "inhibition": "-0.6%"},
      {"smiles": "CCCCNC(=S)N(C)/N=C/c1sc(N2CCCCC2)nc1-c1cccs1", "inhibition": "11.7%"},
      {"smiles": "Cn1c(NC(=O)c2cc(-c3ccc4c(c3)OCO4)nc3ccccc23)cc(=O)n(C)c1=O", "inhibition": "9.3%"},
      {"smiles": "CCn1ncc(C(=O)Nc2cccc(Cl)c2)c1C", "inhibition": "3.9%"},
      {"smiles": "CC(=O)N/C(=N/c1nc(C)cc(C)n1)Nc1ccc(NC(C)=O)cc1", "inhibition": "-4.3%"},
      {"smiles": "S=c1[nH]nc(CSCc2ccccc2Cl)n1-c1ccccc1", "inhibition": "1%"},
      {"smiles": "CCOC(=O)c1cc2c(=O)n3cccc(C)c3nc2n(Cc2ccccc2Cl)c1=N", "inhibition": "85.6% (active)"},
      {"smiles": "O=C1NC(=O)N(Cc2ccccc2F)C1=O", "inhibition": "-13.9%"},
      {"smiles": "Cn1c(=O)c2ccccc2n2c(CCl)nnc12", "inhibition": "5.8%"},
      {"smiles": "COc1ccc(C2c3ccc(O)cc3Oc3ncn(Cc4ccco4)c(=N)c32)cc1OC", "note": "(configuration not stated)", "inhibition": "33%"},
      {"smiles": "O=C(CC12CC3CC(CC(C3)C1)C2)Nc1ccc(C(=O)O)cc1", "inhibition": "-2.4%"},
      {"smiles": "O=C1C=CC(=O)N1Cc1ccccc1", "inhibition": "-45%"},
      {"smiles": "CC1(c2ccc([N+](=O)[O-])cc2)CC(C)(C)N(C(=O)c2ccccc2)c2ccccc21", "note": "(configuration not stated)", "inhibition": "11.2%"},
      {"smiles": "C=CS(=O)(=O)c1ccc(Oc2ccc(S(=O)(=O)C=C)cc2)cc1", "inhibition": "70.4% (active)"},
      {"smiles": "CCOC(=O)C1CCCN(S(=O)(=O)c2cc(Br)cc3c2N(C(=O)CC)CC3)C1", "note": "(configuration not stated)", "inhibition": "-0.6%"},
      {"smiles": "COC(=O)C1=C(C)N(CC2CC2)C(=NCc2cc(OC)c(OC)c(OC)c2)N[C@H]1c1ccccc1", "inhibition": "-3%"},
      {"smiles": "Nc1nc(C23CC4CC(CC(Cl)(C4)C2)C3)cs1", "inhibition": "-9.3%"},
      {"smiles": "Cn1ccnc1SCC(=O)N1CCc2ccccc21", "inhibition": "-2.6%"},
      {"smiles": "CC(NC(=O)CN1CCCC1)C12CC3CC(CC(C3)C1)C2", "note": "(configuration not stated)", "inhibition": "-3.7%"},
      {"smiles": "COc1ccccc1NC(=O)COC(=O)c1ccccc1C(=O)N1CCN(c2ccccc2)CC1", "inhibition": "-1.1%"},
      {"smiles": "c1ccc(C(c2ccccn2)c2ccccn2)cc1", "inhibition": "1.1%"},
      {"smiles": "CCOC(=O)c1c(N)sc(C(O)(C(F)(F)F)C(F)(F)F)c1-c1ccc(Cl)cc1", "inhibition": "5.7%"},
      {"smiles": "O=C(O)c1ccc(C2(c3ccc(C(=O)O)cc3)OC(=O)c3ccccc32)cc1", "inhibition": "-10.8%"},
      {"smiles": "COc1ccc(C(CCNCc2ccc(N(C)C)cc2)c2ccccc2)cc1", "note": "(configuration not stated)", "inhibition": "33.8%"},
      {"smiles": "Cc1ccc(OCCCn2ccnc2)c([N+](=O)[O-])c1", "inhibition": "11.8%"},
      {"smiles": "Cc1ccccc1N1CCN(C(=O)C2CCC(=O)N(C3CCCC3)C2)CC1", "note": "(configuration not stated)", "inhibition": "5.6%"},
      {"smiles": "O=C(O)/C=C/c1cccnc1", "inhibition": "10.5%"},
      {"smiles": "CCOC(=O)CCNC(=O)N1CCCC(N(C)CCc2ccc(OC)c(OC)c2)C1", "note": "(configuration not stated)", "inhibition": "6.3%"},
      {"smiles": "O=C(CCc1ccccc1Cl)NC1CCCN(c2ccc(C(F)(F)F)cn2)C1", "note": "(configuration not stated)", "inhibition": "5%"},
      {"smiles": "CCOC(=O)c1sc2nc(N3CCOCC3)c3c(c2c1N)CC(C)(C)N(C)C3", "inhibition": "-4.1%"},
      {"smiles": "Cc1cc(=O)oc2cc(OCC(=O)N3CCN(c4ccccc4)CC3)c(Cl)cc12", "inhibition": "6.4%"},
      {"smiles": "O=S(=O)(/N=C/N1CCOCC1)c1ccc(Cl)cc1", "inhibition": "8.2%"},
      {"smiles": "COc1ccc(Br)cc1S(=O)(=O)Nc1cccc(C)n1", "inhibition": "9.5%"},
      {"smiles": "N=C1C(c2nc(-c3ccc(Cl)cc3)cs2)=C(O)CN1CCCN1CCOCC1", "inhibition": "14.9%"},
      {"smiles": "CCOC(=O)c1c(NC(=O)C2=C(C)NC(=S)NC2c2ccccc2C(F)(F)F)sc(C)c1C", "note": "(configuration not stated)", "inhibition": "5.6%"},
      {"smiles": "O=C(c1ccco1)N(CCCN1CCOCC1)c1nc(-c2ccc(Cl)cc2)cs1", "inhibition": "69.4% (active)"},
      {"smiles": "O=C(COC(=O)c1cc(=O)[nH]c(=O)[nH]1)Nc1cccc(S(=O)(=O)N2CCCCC2)c1", "inhibition": "-7.4%"},
      {"smiles": "O=C(COc1ccc(Cl)cc1Cl)Nc1ccc(S(=O)(=O)NC2=NCCCCC2)cc1", "inhibition": "3.6%"},
      {"smiles": "C/C(=N\\Nc1nc2ccccc2s1)c1ccc2c(c1)OCO2", "inhibition": "11.7%"},
      {"smiles": "COc1ccc(-c2nc(-c3cccc(C)c3)nc(Cl)c2C#N)cc1", "inhibition": "5.9%"},
      {"smiles": "C/C=C(\\C)C(=O)N1CC2(CC(c3cccc(NC(=O)COc4ccc(Cl)cc4)c3)=NO2)C[C@@H]1C(N)=O", "note": "(some centres not stated)", "inhibition": "-0.1%"},
      {"smiles": "CCC(C)(C)n1nnnc1C(c1cccc(C#N)c1)N1CCN(c2cc(C)ccc2C)CC1", "note": "(configuration not stated)", "inhibition": "2.5%"},
      {"smiles": "c1ccc2c(c1)OCC(c1csc3ncnc(N4CCCCC4)c13)O2", "note": "(configuration not stated)", "inhibition": "6%"},
      {"smiles": "CCn1c(SCC(=O)Nc2ccc(OC)cc2)nnc1-c1ccco1", "inhibition": "2.2%"},
      {"smiles": "O=C(NCCc1ccc(Cl)cc1)c1cc2ccccn2n1", "inhibition": "6.6%"},
      {"smiles": "Clc1nc(CN2CCCCC2)nc2sc3c(c12)CCCC3", "inhibition": "61.4% (active)"},
      {"smiles": "CCSc1ccc(-c2nn(-c3ccccc3)cc2/C=C(/C#N)C(=O)NC)cc1", "inhibition": "0.7%"}
    ]}
  ]
}
